A short description of test [1]: qHTS assay to identify small molecule antagonists of the estrogen related receptor (ERR) signaling pathway from Tox21 library - cell viability counter screen (AID 1224834). Note: nearly all actives have a fitted effect of over 30% in size. The method in brief: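 ERR reporter cells, 2,000 per well, rested 6 h, then exposed to compound in DMSO for 17.5 hours at 37 C. Viability read as fluorescence after 30 min with CellTiter-Fluor.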

The target of test [2] is Luciferin 4-monooxygenase (Photinus pyralis) (UniProt P08659). Kind of test: qHTS assay to identify small molecule inhibitors of firefly luciferase (AID 1224835). For activity change, negative = inhibition: series mostly up to about 120 µM. Note: nearly all actives have a fitted effect of over 25% in size. Note: potency is the fitted concentration of half-maximal effect. In outline: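 Inhibition of purified Photinus luciferase is measured by luminescence. Substrate levels (D-luciferin, ATP) sit at their KM values. Each compound is tested in a concentration series.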
Sequence of Luciferin 4-monooxygenase (Photinus pyralis) (P08659 whole entry, looked up): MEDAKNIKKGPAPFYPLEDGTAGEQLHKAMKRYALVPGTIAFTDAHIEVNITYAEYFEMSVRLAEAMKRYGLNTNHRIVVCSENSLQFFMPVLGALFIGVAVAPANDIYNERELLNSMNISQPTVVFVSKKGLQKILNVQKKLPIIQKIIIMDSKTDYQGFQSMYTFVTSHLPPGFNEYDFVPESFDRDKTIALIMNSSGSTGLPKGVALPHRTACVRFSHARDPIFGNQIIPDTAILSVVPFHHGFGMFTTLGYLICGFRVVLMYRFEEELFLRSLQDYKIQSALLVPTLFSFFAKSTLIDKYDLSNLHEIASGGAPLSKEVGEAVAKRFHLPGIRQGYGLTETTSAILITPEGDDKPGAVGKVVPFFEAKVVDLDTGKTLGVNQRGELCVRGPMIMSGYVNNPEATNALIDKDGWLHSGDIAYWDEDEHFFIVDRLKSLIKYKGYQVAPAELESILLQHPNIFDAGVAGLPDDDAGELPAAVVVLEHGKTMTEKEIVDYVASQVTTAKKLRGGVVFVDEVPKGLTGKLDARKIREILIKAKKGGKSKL
Test [3] is described as follows: qHTS assay to identify small molecule agonists of the constitutive androstane receptor (CAR) signaling pathway - cell viability counter screen (AID 1224836). Note: series mostly up to about 92 µM; nearly all actives have a fitted effect of over 45% in size. In outline:
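Multiplexed viability check: HepG2-CYP2B6-hCAR cells, 15-point compound dosing, 0.75 uM PK11195 final, 23 h at 37 C, CellTiter-Fluor fluorescence.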

The nature of test [4]: qHTS assay to identify small molecule antagonists of the constitutive androstane receptor (CAR) signaling pathway - cell viability counter screen (AID 1224837). Note: series mostly up to about 92 µM; nearly all actives have a fitted effect of over 45% in size. The method in brief: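 HepG2 cells stably carrying hCAR and CYP2B6-2.2kb reporter, stimulated with 50 nM CITCO and compounds at 15 concentrations for 23 h at 37 C. Viability measured by CellTiter-Fluor fluorescence.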

The target in test [5] is Nuclear receptor subfamily 1 group I member 3 (Homo sapiens) (UniProt Q14994). Kind of test: qHTS assay to identify small molecule antagonists of the constitutive androstane receptor (CAR) signaling pathway (AID 1224838). Note: nearly all actives have a fitted effect of over 40% in size. The method in brief:
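HepG2 cells stably carrying hCAR and a CYP2B6-2.2kb luciferase reporter, seeded 4 hrs before compound (15 concentrations). Stimulated with 50 nM CITCO for 24 hr at 37 C. ONE-Glo luminescence read after 30 min at room temperature.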

For test [6] the target is unchanged. Kind of test: qHTS assay to identify small molecule agonists of the constitutive androstane receptor (CAR) signaling pathway (AID 1224839). For activation: series mostly up to about 92 µM. Note: nearly all actives have a fitted effect of over 15% in size. Note: potency is the fitted concentration of half-maximal effect. The method in brief: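 Using human hepatoma HepG2 cells engineered with hCAR and a CYP2B6-2.2kb reporter, 15-concentration compound series were incubated 24 h alongside PK11195 at 0.75 uM final, with luminescence quantified afterwards.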

Test [7] is described as follows: qHTS assay to identify small molecule antagonists of the estrogen related receptor signaling pathway with the pleiotropic PPARgamma coactivator (PGC) from Tox21 10K library - cell viability counter screen (AID 1224840; active = well fitted cell-killing curve with a large enough effect in the repeat runs, not every such curve was filed as active; note: nearly all actives have a fitted effect of over 40% in size). The method in brief:
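PGC/ERR cells (2,000/well) plated 6 h, then compound-treated for 17.5 h at 37 C. Viability measured by CellTiter-Fluor fluorescence after 30 min at 37 C, multiplexed with the pathway assay.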

Test [8] deals with Thyrotropin receptor (Homo sapiens) (UniProt P16473). In words: qHTS assay to identify small molecule agonists of the thyroid stimulating hormone receptor (TSHR) signaling pathway (AID 1224843; calls by dose curve; note: nearly all actives have a fitted effect of over 45% in size). The method in brief: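 Screening of the Tox21 10K collection used HEK293 cells engineered with TSHR at 800 cells per well. After a 30-min room-temperature compound exposure, HTRF cAMP reagents were added and fluorescence recorded 1 h later.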
Sequence of Thyrotropin receptor (Homo sapiens) (P16473 whole entry, looked up): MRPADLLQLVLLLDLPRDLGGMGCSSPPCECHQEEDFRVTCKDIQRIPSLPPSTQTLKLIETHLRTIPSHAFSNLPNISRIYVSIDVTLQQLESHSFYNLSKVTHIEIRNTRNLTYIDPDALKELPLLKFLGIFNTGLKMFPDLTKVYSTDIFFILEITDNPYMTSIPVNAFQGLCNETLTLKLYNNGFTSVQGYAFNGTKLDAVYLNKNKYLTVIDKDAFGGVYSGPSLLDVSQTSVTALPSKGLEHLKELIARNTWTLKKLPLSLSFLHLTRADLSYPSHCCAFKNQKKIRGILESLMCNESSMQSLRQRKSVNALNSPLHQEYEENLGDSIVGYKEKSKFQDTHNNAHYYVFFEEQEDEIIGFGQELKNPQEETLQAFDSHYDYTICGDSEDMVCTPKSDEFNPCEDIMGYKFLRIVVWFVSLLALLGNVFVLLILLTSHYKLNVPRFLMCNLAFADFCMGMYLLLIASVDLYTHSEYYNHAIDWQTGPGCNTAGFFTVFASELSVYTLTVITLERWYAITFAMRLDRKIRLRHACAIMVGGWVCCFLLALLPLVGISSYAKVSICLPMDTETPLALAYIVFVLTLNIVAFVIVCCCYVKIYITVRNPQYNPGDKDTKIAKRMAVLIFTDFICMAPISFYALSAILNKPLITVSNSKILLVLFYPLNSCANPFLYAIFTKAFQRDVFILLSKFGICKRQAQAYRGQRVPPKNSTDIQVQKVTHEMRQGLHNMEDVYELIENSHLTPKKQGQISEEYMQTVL

Test [9] in a line: qHTS assay to identify small molecule antagonists of the estrogen related receptor signaling pathway with the pleiotropic PPARgamma coactivator (PGC) from Tox21 10K library (AID 1224841; call rule not given here; note: series mostly up to about 92 µM; actives are mostly falling curves and most rising ones were filed inactive; nearly all actives have a fitted effect of over 50% in size). In outline:
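PGC/ERR cell line, 2,000 cells/well, pre-incubated 6 hours at 37 C, then exposed to compounds for 18 hours at 37 C; luciferase read with One-Glo luminescence after 30 min at room temperature.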

Test [10] is described as follows: qHTS assay to identify small molecule agonists of the estrogen related receptor signaling pathway with the pleiotropic PPARgamma coactivator (PGC) from Tox21 10K library (AID 1224842). Note: nearly all actives have a fitted effect of over 15% in size. In outline:
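Luminescence from One-Glo (30 min, room temperature) measured after PGC/ERR cells had 18 h at 37 C with pinned compound (23 nL in DMSO). Cells had been seeded at 2,000 per well and pre-incubated 6 h.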

The values below come from PubChem BioAssay (Tox21).

Inconclusive results are not listed. A number with no mark means an inactive call. Activity calls are given as the source filed them. Unless noted, calls come from the whole dose curve; as a rule, active = well fitted curve in the direction sought with a large enough effect in the repeat runs; inconclusive = weak or mixed curves; inactive = no such curve, though single readings can be large; an effect the other way counts as inactive or inconclusive.
% is set by controls: 0 for no effect and ±100 for the full control effect.

Sequence of Nuclear receptor subfamily 1 group I member 3 (Homo sapiens) (Q14994 whole entry, looked up): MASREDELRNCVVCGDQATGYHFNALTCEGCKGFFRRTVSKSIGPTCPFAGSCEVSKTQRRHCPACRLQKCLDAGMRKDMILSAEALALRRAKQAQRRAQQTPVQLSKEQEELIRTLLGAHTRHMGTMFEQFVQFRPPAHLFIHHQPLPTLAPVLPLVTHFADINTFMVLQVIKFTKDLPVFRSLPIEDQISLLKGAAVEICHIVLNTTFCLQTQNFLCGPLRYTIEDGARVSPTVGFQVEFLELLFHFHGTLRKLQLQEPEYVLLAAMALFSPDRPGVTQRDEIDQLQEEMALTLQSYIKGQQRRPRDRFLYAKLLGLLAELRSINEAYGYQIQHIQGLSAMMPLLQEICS

For the compound `CC(C)(C)NSc1nc2ccccc2s1`, the Potency result in test [1], in test [3], in test [4], in [5], in test [6] and in test [7] was “inactive” each time. The Potency result in [8] is “inactive”. For the same compound, the Potency in test [2] is 18.1 µM (active).
For the compound `CCN(CCN)c1cccc(C)c1`, the Potency entry in test [1], in [2], in [3], in test [4], in test [5] and in test [7] was “inactive” in each case. Further, the Potency result in test [9], in [10] and in test [8] was “inactive” each time.
As for `C[C@H]1NCc2cc(-c3ccc4c(=O)c(C(=O)O)cn(C5CC5)c4c3OC(F)F)ccc21`, the viability change, negative = cytotoxic in test [1] was -0.362% [at 19 µM]; in test [3] it was 8.47% [at 19 µM]; in test [7], 5.39% [at 19 µM]. The activity change, negative = inhibition in [2] was -0.0227% [at 23.6 µM]. Also, the activity change, negative = cytotoxicity in test [4] was -0.799% [at 19 µM]. Also, in test [5], the activity, negative = inhibition was 10.2% [at 19 µM]. Besides, the activation in test [6] is -2.33% [at 19 µM]; in test [8], 2.59% [at 19 µM].
As for `CC(C)CCCCCOC(=O)CCS`, the Potency entry in test [1], in [2], in test [3], in [4], in [5] and in test [7] was “inactive” each time. Also, the Potency entry in test [9], in test [10] and in test [8] was “inactive” throughout.
Turning to `O=C(O)c1ccc2cc(C(=O)O)ccc2c1`, the Potency entry in test [1], in test [2], in test [3], in [4], in test [5] and in test [6] was “inactive” in each case. In addition, the Potency entry in [7] and in [8] was “inactive” throughout.
Regarding `CCCCCCCC/C=C\CCCCCCCCN`, the Potency entry in [1], in [2], in test [3], in [4], in test [5] and in test [7] was “inactive” throughout. For the same compound, the Potency result in [10] and in [8] was “inactive” in each case.
As to `CCCCCCCCCCCC(=O)OCC(C)OC(=O)CCCCC(=O)O` (centres undefined), the Potency result in test [1], in [2], in test [3], in test [4], in test [5] and in test [6] was “inactive” each time. In addition, the Potency entry in test [7], in [10] and in test [8] was “inactive” in each case.
As for `CC1=CCC(=C(C)C)CC1`, the Potency result in [1], in [2], in test [3], in test [4], in test [5] and in test [6] was “inactive” in each case. The Potency result in test [7] was “inactive”.
Take `CCCC(=O)OCCc1ccccc1`: the Potency entry in [1], in test [3], in test [4], in test [5], in test [6] and in test [7] was “inactive” in each case. The Potency result in test [8] is “inactive”. Further, the Potency in [2] is 79.6 µM (active).
Turning to `O=C(O)CCN(C1(C(=O)NO)CCCC1)S(=O)(=O)c1ccc(Oc2ccc(F)cc2)cc1`, the Potency entry in test [1], in test [2], in test [3], in [4], in test [5] and in test [7] was “inactive” throughout. In addition, the Potency result in test [10] and in test [8] was “inactive” throughout.
Regarding `Clc1nnc(Cl)c2ccccc12`, the Potency result in [1], in test [2], in test [3], in test [4], in test [5] and in [7] was “inactive” each time.
For `CC(C(=O)O)c1ccc2c(c1)[nH]c1ccc(Cl)cc12` (centres undefined), the Potency result in [1], in test [3], in test [4], in test [5], in [6] and in [7] was “inactive” throughout. In [8], the Potency entry is “inactive”. In test [2], the Potency was 34.7 µM (active).
In the case of `ClCCl`, the Potency result in test [1], in test [2], in test [3], in test [4], in test [5] and in [7] was “inactive” in each case.
In the case of `CCN1C(=O)c2ccccc2C1Nc1ccc(OCCN2CCCCC2)cc1` (centres undefined), the Potency entry in test [1], in test [2], in test [3], in test [4], in test [5] and in test [6] was “inactive” throughout. The Potency entry in test [7] and in test [8] was “inactive” throughout.
As to `CCOC(=O)Cn1cccc1-c1nc(-c2ccc(OC)cc2)c(-c2ccc(OC)cc2)s1`, the Potency entry in [1], in [2], in test [3], in test [4], in [5] and in test [7] was “inactive” throughout.
In the case of `Clc1ccnc(Cl)n1`, the Potency entry in test [1], in [2], in [3], in test [4], in test [5] and in [6] was “inactive” in each case. For the same compound, the Potency result in [7] and in test [10] was “inactive” each time.
Regarding `C=C(C)C(=O)OCCCCCCCCCC`, the Potency result in test [1], in test [2], in test [3], in [4], in [5] and in [6] was “inactive” in each case. Moreover, the Potency result in test [9], in test [10] and in [8] was “inactive” each time.
Regarding `CCC(CC)(CC(=O)Nc1cccc(/C=C/c2nc(C3CCC3)cs2)c1)C(=O)O`, the Potency entry in test [1], in test [3], in [4], in test [5] and in test [7] was “inactive” throughout. Moreover, the Potency in test [2] is 2.75 µM (active); in [6], 23.7 µM (active).
On to `CN(C)Cc1ccccc1O`, for which the Potency result in test [1], in test [2], in test [3], in test [4], in [5] and in test [6] was “inactive” in each case. For the same compound, the Potency result in [7], in test [9], in test [10] and in test [8] was “inactive” in each case.
Turning to `C=CC(C)(CCC=C(C)C)OC=O` (centres undefined), the Potency result in test [1], in [2], in test [3], in test [4], in test [5] and in [6] was “inactive” throughout. In addition, the Potency entry in test [7], in [9], in test [10] and in [8] was “inactive” each time.
With `CCCNCCC`, the Potency entry in [1], in test [2], in test [3], in [4], in test [5] and in test [6] was “inactive” throughout. Moreover, the Potency entry in test [7] and in test [8] was “inactive” each time.
`CCC(=O)OC(=O)CC`: the Potency entry in test [1], in test [2], in [3], in test [4], in test [5] and in test [6] was “inactive” each time. Moreover, the Potency result in test [7] and in test [8] was “inactive” throughout.
Consider `FC(F)(F)c1cccc(Cl)c1`, for which the Potency entry in test [1], in [2], in [3], in test [4], in test [5] and in test [6] was “inactive” in each case. In addition, the Potency entry in test [7] and in [8] was “inactive” in each case.
